Test results as given in PubChem BioAssay.
Inconclusive results are not listed. Activity calls are given as the source filed them.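 How the source made its calls, unless noted: active means RAM network inhibition above 8.4% in each of two replicates, 3 SD over the compound average; inconclusive means above 8.4% inhibition in only one replicate; inactive means 8.4% inhibition or less in each replicate.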

Assays:
[1] = HUVEC growth inhibition – cell-based, human, primary screen (AID 575;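 active means viability at or below 30% in both replicate assays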;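 further: 100% = median of untreated cell wells with 0.1% DMSO on each plate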); conditions: HUVEC proliferation, CellTiter-Glo luminescence, 72 h; at 10 µM; stronger effect = lower value
[2] = H69AR cell proliferation blockers – human, duplicate replicates, primary screen (AID 580;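 active means viability at or under a set limit in both replicates, limit being median viability minus 3 SD, cut at about 48% in these data, passing the limit was not always enough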;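 further: 100% = mean luminescence of untreated wells and 0% = no signal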); conditions: H69AR lung tumor cells viability, ATP luminescence, 72 h; at 10 µM; stronger effect = lower value
[3] = MRP1 drug-resistance reversers in H69AR cells – cell-based, doxorubicin co-treatment, pilot screen (AID 601;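 active means viability loss from added drug above about 55%, and viability with drug at most 40%, in both replicates, limit read from the data, passing the limit was not always enough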); conditions: CellTiter-Glo, 72 h, at 10 µM; for differential viability (reversal): stronger effect = higher value
[4] = yeast transport mutant growth inhibition pilot in 384-well plates, post-Golgi transport modulator project (AID 636; in the data active means inhibition above about 31%); conditions: absorbance 615 nm, about 18 h, stronger effect = higher value
[5] = growth suppression of yeast trafficking mutant, preliminary HTS, modulators of trafficking downstream of Golgi apparatus project, 1536-format plate, OD 615 nm (AID 637; in the data active means inhibition above about 30%); conditions: yeast transport mutant growth, absorbance 615 nm, 18 h; stronger effect = higher value
[6] = S. cerevisiae growth inhibition in permissive medium (OD615), pilot counter-assay for S. cerevisiae lifespan shortening project, permissive growth control (AID 705;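 active means growth inhibition above 25% in both replicates, a cutoff set 3 SD above the mean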); conditions: OD615, 24 h, at 10 µM, stronger effect = higher value
[7] = S. cerevisiae growth inhibition in restrictive medium, OD615, pilot screen, restrictive growth control, yeast lifespan reduction project (AID 706;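 active means growth inhibition above a set limit, 3 SD over mean compound inhibition, in both replicates, cut at about 43% in these data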;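 further: modified DeaD lifespan yeast strain shifted to restrictive glucose medium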); conditions: OD615, 48 h, at 10 µM, stronger effect = higher value
[8] = doxorubicin toxicity protection in MRP-1 cells – H69AR cells, CellTiter-Glo, duplicate, MRP-1 activator project, pilot screen (AID 807;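 active means viability increase at or above a cutoff of the median across tested compounds plus 3 SD, cut at about 8.5% in these data, passing the limit was not always enough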;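 further: compound pretreatment 18-22 h then 72 h combined with doxorubicin; 0% = doxorubicin alone and 100% = vehicle without doxorubicin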); conditions: H69AR viability with doxorubicin, CellTiter-Glo luminescence; at 10 µM; stronger effect = higher value
[9] = viability of HCT116 without oncogenic beta-catenin – human colon tumor cells, pilot screen (AID 823;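 active means cell viability at or below a set limit in both duplicate runs, the limit being the all-compound median minus 4 SD, cut at about 23% in these data, passing the limit was not always enough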;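 further: 0% = wells killed by 20 µM Hyamine and 100% = untreated DMSO cell wells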); conditions: HCT116 beta-catenin knockout viability, CellTiter-Glo, 60 h; at 10 µM; stronger effect = lower value
[10] = RAM pathway blockade in budding yeast – dse1pr::URA3 reporter, 5-FOA selection, pilot screen (AID 869;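 active means inhibition over a set limit, the all-compound mean plus 3 SD, in both replicate runs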;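 further: 0% = DMSO wells with no growth and 100% = 10 µM 1-NA-PP1 with full growth; RAM network block rescues cells from 5-FOA so hits raise OD615 growth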); conditions: S. cerevisiae dse1pr::URA3 5-FOA growth, OD615, 2 d; at 10 µM; stronger effect = higher value; strain carries analog-sensitive mutant Cbk1 kinase
[11] = RAM signaling pathway blockade in yeast – S. cerevisiae, Pdr1DBD-CYC8 efflux-inhibited sensitized strain, primary screen (AID 1298);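 further: 0% = DMSO untreated cells without growth and 100% = 10 µM 1-NA-PP1 full growth; higher means more yeast growth rescued from 5-FOA killing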; conditions: S. cerevisiae cbk1-as DSE1-URA3 strain, 5-FOA growth OD615, 2 d; at 50 µM; stronger effect = higher value
[12] = viability of PTEN-null HCT116 cells – cell-based, HCT116 clonal line, CellTiter-Glo, pilot screen (AID 824;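 active means viability at or below 27.92% in each of two runs, the all-compound median minus 4 SD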;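 further: 0% = 20 µM Hyamine control and 100% = vehicle cell control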); conditions: HCT116 PTEN-deleted viability, 60 h, at 10 µM, stronger effect = lower value
[13] = H69AR cells + 2 uM doxorubicin, measured here: viability with 2 uM doxorubicin, stronger effect = lower value
[14] = H69AR cells, compound alone cytotoxicity

COCCn1c(=O)[nH]c2cc(C(=O)NCCCN3CCN(c4ccc(F)cc4)CC3)ccc2c1=O
inactive: viability [1] 97.8% | viability [2] 100% | differential viability (reversal) ([3]; H69AR cells + 2 uM doxorubicin) 3.64% | inhibition [4] 0% | inhibition [5] -2.38% | growth inhibition [6] -12.8% | growth inhibition [7] -0.415% | viability increase [8] -0.08% | viability [9] 86.2% | inhibition [10] 0.63% | RAM network inhibition [11] 8.31%
96.6%: viability [3, 13]
100%: viability [3, 14]

O=C1CC(c2ccco2)CC(O)=C1C=NCCN1CCNCC1 (centres undefined)
inactive: viability [1] 103% | viability [2] 95.6% | differential viability (reversal) ([3]; H69AR cells + 2 uM doxorubicin) 3.35% | inhibition [4] 0.13% | inhibition [5] 5.56% | growth inhibition [6] -10.2% | growth inhibition [7] 3.51% | viability increase [8] 0.26% | viability [9] 91% | viability [12] 101% | inhibition [10] 0.405% | RAM network inhibition [11] 1.52%
92.3%: viability [3, 13]
95.6%: viability [3, 14]

CCn1c(CCNC(=O)c2ccc(OC)c(OC)c2)nc2ccccc21
76.6%: viability [3, 13]
inactive: viability [1] 103% | viability [2] 83.2% | differential viability (reversal) ([3]; H69AR cells + 2 uM doxorubicin) 6.54% | inhibition [4] -5.92% | inhibition [5] -2.22% | growth inhibition [6] -10.8% | growth inhibition [7] -11.1% | viability increase [8] -2.22% | viability [9] 102% | viability [12] 99.2% | inhibition [10] 1.87% | RAM network inhibition [11] 4.36%
83.2%: viability [3, 14]

CCCCNC(=O)Nc1ccnn1C1CCCCC1
100%: viability [3, 14]
87.2%: viability [3, 13]
inactive: viability [1] 96.5% | viability [2] 100% | differential viability (reversal) ([3]; H69AR cells + 2 uM doxorubicin) 13% | inhibition [4] -3.64% | inhibition [5] 7.14% | growth inhibition [6] -5.58% | growth inhibition [7] -15% | viability increase [8] -1.77% | viability [9] 97.9% | viability [12] 90.7% | inhibition [10] -0.255% | RAM network inhibition [11] -2.79%

CCCCC(NC(C)=O)c1nc2ccccc2n1CCC (centres undefined)
100%: viability [3, 14]
89.7%: viability [3, 13]
inactive: viability [1] 93.9% | viability [2] 100% | differential viability (reversal) ([3]; H69AR cells + 2 uM doxorubicin) 10.6% | inhibition [4] 1.32% | inhibition [5] 7.62% | growth inhibition [6] -5.8% | growth inhibition [7] -2.95% | viability increase [8] -0.99% | viability [9] 93.6% | viability [12] 93.3% | inhibition [10] 1.44% | RAM network inhibition [11] -0.69%

CCC(=O)Oc1ccc2c(C)cc(=O)oc2c1C
inactive: viability [1] 91.1% | viability [2] 90.6% | differential viability (reversal) ([3]; H69AR cells + 2 uM doxorubicin) -11.8% | inhibition [4] 0.39% | inhibition [5] 9.21% | growth inhibition [6] -8.37% | growth inhibition [7] 7.31% | viability increase [8] -4.73% | viability [9] 102% | viability [12] 97% | inhibition [10] 0.15% | RAM network inhibition [11] 3.51%
90.6%: viability [3, 14]
102%: viability [3, 13]

CCCCCOC(=O)CSc1nc2c(c(=O)[nH]c(=O)n2C)n1Cc1ccc(Cl)cc1
inactive: growth inhibition [6] 11.9% | growth inhibition [7] 23.6% | viability increase [8] -3.26% | viability [9] 93.2% | viability [12] 84.7% | RAM network inhibition [11] 2.16%

Cc1ccc(-c2cc(C(F)F)nc(NCc3cccnc3)n2)cc1
80.3%: viability [3, 14]
82.8%: viability [3, 13]
inactive: viability [1] 63.9% | viability [2] 80.3% | differential viability (reversal) ([3]; H69AR cells + 2 uM doxorubicin) -2.5% | inhibition [4] -2.63% | inhibition [5] 0.48% | growth inhibition [6] 4.57% | growth inhibition [7] -8.25% | viability [9] 51% | viability [12] 64.2% | inhibition [10] 1.65% | RAM network inhibition [11] 0.76%

O=c1c2ccccc2nc2c3ccccc3ncn12
inactive: growth inhibition [6] -15.1% | growth inhibition [7] -15.2% | viability increase [8] -0.34% | viability [9] 103% | viability [12] 101% | RAM network inhibition [11] 6.01%

N#Cc1nc(-c2ccc(Cl)cc2)oc1NCCc1ccccn1
inactive: viability [1] 102% | viability [2] 104% | differential viability (reversal) ([3]; H69AR cells + 2 uM doxorubicin) 7.66% | inhibition [4] 0.39% | inhibition [5] 5.4% | growth inhibition [6] 1% | growth inhibition [7] 0.83% | viability increase [8] -0.49% | viability [9] 97.3% | inhibition [10] 1.07% | RAM network inhibition [11] 7.29%
96%: viability [3, 13]
104%: viability [3, 14]

CCOC(=O)Nc1ccc(S(=O)(=O)Nn2cnnc2)cc1
inactive: growth inhibition [6] -14.5% | growth inhibition [7] 1.07% | viability increase [8] 0% | viability [9] 89% | viability [12] 108% | RAM network inhibition [11] 3.94%

CCn1cc(C(=O)NC2CCCCC2)c(=O)c2cc(S(=O)(=O)N(C)C)ccc21
inactive: growth inhibition [6] -0.125% | growth inhibition [7] 2.4% | viability increase [8] -1.45% | viability [9] 102% | viability [12] 94.7% | RAM network inhibition [11] -1.57%

CS(=O)(=O)c1ccc2nc(NC(=O)Cc3ccccc3)sc2c1
inactive: growth inhibition [6] -10.9% | growth inhibition [7] -4.83% | viability increase [8] -4.98% | viability [9] 91.5% | viability [12] 96.3% | RAM network inhibition [11] 3.94%
